From PubChem BioAssay (EPA / NIEHS)
Results filed as inconclusive are left out. Calls of active or inactive are those of the source. Rule for the calls: active = hit-call score of the fitted dose curve at least 0.9, where 1 is the maximum; inconclusive = response in the unintended direction; inactive = score below 0.9.

Assay: CCTE_Deisenroth_AIME_384WELL_CTox_Inactive: Cytotoxicity Assessment (CTOX) in CCTE's 384-well Estrogen Receptor Transactivation Assay without AIME metabolic competence (metabolism negative), Deisenroth Lab (AID 2284039);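 note: cell viability via live-cell protease substrate cleaved to fluorescent probe; cells exposed 24 h to medium preincubated 2 h with alginate-water beads without S9; loss of fluorescence signal means loss of viability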
How it was run: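 Fluorescence from a live-cell protease substrate, read after 24 h in VM7Luc4E2 cells, indicated viability. Test medium came from a 2 h AIME step without hepatic S9 (alginate-water microspheres); concentrations spanned 0.002 - 200 uM, single technical replicate per run.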

SMILES	outcome	AC50
COCC(C)N(C(=O)CCl)c1c(C)csc1C (centres undefined)	inactive	–
O=c1n(Cl)c(=O)n(Cl)c(=O)n1Cl	inactive	–
COC(=O)NC(=S)Nc1ccccc1NC(=S)NC(=O)OC	inactive	–
COc1cc(OC)nc(NC(=O)NS(=O)(=O)c2ncccc2OCC(F)(F)F)n1	inactive	–
N#Cc1c(Cl)cccc1Cl	inactive	–
COCc1cnc(C2=NC(C)(C(C)C)C(=O)N2)c(C(=O)O)c1 (centres undefined)	inactive	–
CCOC(=O)C(C)OC(=O)c1cc(Oc2ccc(C(F)(F)F)cc2Cl)ccc1[N+](=O)[O-] (centres undefined)	–	100 µM (active)
CC(C)=CC1C(C(=O)OCc2coc(Cc3ccccc3)c2)C1(C)C (centres undefined)	inactive	–
COP(=S)(OC)Oc1ccc([N+](=O)[O-])c(C)c1	inactive	–
C=C(C)CN(CC)c1c([N+](=O)[O-])cc(C(F)(F)F)cc1[N+](=O)[O-]	inactive	–
COP(=S)(OC)SCn1nnc2ccccc2c1=O	–	100 µM (active)
Nc1c(Cl)c(Cl)nc(C(=O)O)c1Cl	inactive	–
CCSC(=O)N1CCCCCC1	inactive	–
CN=C=S	inactive	–
CCOP(=S)(OCC)Oc1nc(Cl)n(C(C)C)n1	inactive	–
CC1(C)C(C=C(Cl)Cl)C1C(=O)OC(C#N)c1cccc(Oc2ccccc2)c1 (centres undefined)	–	2.33 µM (active)
CS(=O)(=O)c1cc(C(F)(F)F)ccc1C(=O)c1cnoc1C1CC1	inactive	–
CCCC(=NOCC)C1=C(O)CC(CC(C)SCC)CC1=O (centres undefined)	inactive	–
CC(C)N1C(=O)N(c2ccccc2)CSC1=NC(C)(C)C	inactive	–
